Each structure is given as a SMILES string. Results filed as inconclusive are left out. The source holds several records for some structures; these can differ, active in one and inactive in another. Active and inactive are the calls of the source. Unless noted, calls follow the shape of the dose curve; as a rule, active = well fitted curve in the direction sought with a large enough effect in the repeat runs; inconclusive = weak or mixed curves; inactive = no such curve, though single readings can be large; an effect the other way counts as inactive or inconclusive.

Seven compounds from PubChem BioAssay (Tox21) can be followed below.

Assay [1] in a line: qHTS assay to identify small molecule antagonists of the estrogen receptor alpha (ER-alpha) signaling pathway using the BG1 cell line in the presence of 0.1 nM 17-beta-estradiol - cell viability counter screen (AID 1259241). Also: nearly all actives have a fitted effect of over 40% in size. Also: potency is read from the fitted curve at half-maximal effect. An outline of the steps: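 VM7Luc4E2 cells (endogenous ER-alpha, 4×ERE-luciferase), hormone-starved 5 days in charcoal-stripped FBS, were treated with compounds plus 0.1 nM 17beta-estradiol for 22 hr at 37C; viability read in same wells as CellTiter-Fluor live-cell protease fluorescence.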
Background: qHTS replaces the single test concentration by a dilution series.

Assay [2] can be described thus: qHTS assay to identify small molecule phospholipidosis (PLD) inducers (AID 1259344; active = well fitted curve in the direction sought with a large enough effect; an effect the other way counts as inactive or inconclusive). Put shortly: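 Quantitative HTS in HepG2: compound plus LipidTOX Red dye for 24 h, paraformaldehyde fixation with Hoechst 33342, widefield high-content imaging; amiodarone as positive and DMSO as negative control.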
The nature of assay [3]: qHTS assay to identify small molecule HDAC inhibitors - cell viability counter screen (AID 1259365). Also: series mostly up to about 92 µM; nearly all actives have a fitted effect of over 50% in size. An outline of the steps:
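Wild-type HCT-116 cells were seeded at 1,500 per well, incubated overnight at 37 C, then exposed to compounds in DMSO for 2hr. Viability was read by CellTiter-Glo luminescence after 30min at room temperature.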

Assay [4] is described as follows: qHTS assay to identify small molecule agonists of the sonic hedgehog signaling (Shh) pathway - cell viability counter screen (AID 1259366). Also: nearly all actives have a fitted effect of over 50% in size. Also: potency is read from the fitted curve at half-maximal effect. Put shortly:
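NIH/3T3-derived 3T3 Gli1-Luc cells (stable Gli1-responsive firefly luciferase reporter) were seeded, rested 4 hr at 37 C/5% CO2, then exposed to compounds in DMSO for 24 hr; viability was read by CellTiter-Fluor fluorescence in the same wells.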

Assay [5] in a line: qHTS assay to identify small molecule agonists of the sonic hedgehog signaling (Shh) pathway (AID 1259368; calls by dose curve; also: series mostly up to about 92 µM; nearly all actives have a fitted effect of over 15% in size). An outline of the steps: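 A Gli1 transcriptional response element controlled firefly luciferase in 3T3Gli1-Luc cells. Compounds and a positive control were added 4 hr after plating, and cells were incubated a further 24 hr at 37 C before luminescence detection.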
Assay [6] is described as follows: qHTS assay to identify small molecule antagonists of the sonic hedgehog signaling (Shh) pathway (AID 1259369; calls by dose curve; also: nearly all actives have a fitted effect of over 45% in size; also: potency is read from the fitted curve at half-maximal effect). Put shortly: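 For antagonist detection, the reporter line received test compounds together with conditioned medium, incubated 24hr at 37 C, 5% CO2, then luminescence was recorded following 30min room-temperature luciferase reagent incubation.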
For assay [7], the target named is Estrogen receptor beta (Homo sapiens) (UniProt Q92731). Description: qHTS assay to identify small molecule agonists of the estrogen receptor beta (ER-beta) signaling pathway (AID 1259377; active = well fitted activation curve with a large enough effect in the signal ratio in the repeat runs, not every such curve was filed as active; the % refers to the signal ratio). An outline of the steps: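 ER-beta-UAS-bla HEK293T (GripTite) cells carrying a UAS-driven beta-lactamase reporter, in medium with 2% charcoal-stripped FBS, were exposed to compounds for 16 hr at 37C; LiveBLAzer B/G FRET substrate was then added and fluorescence read after 2 hours at room temperature.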

The nature of assay [8]: qHTS assay to identify small molecule agonists of the androgen receptor (AR) signaling pathway in the presence of an antagonist - cell viability counter screen (AID 1259379). Also: nearly all actives have a fitted effect of over 25% in size. Also: potency is read from the fitted curve at half-maximal effect. An outline of the steps:
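Seed MDA-kb2 at 3,000 cells/well; incubate 5 hr, 37C, 0% CO2. Add nilutamide to 3.0uM final, then pin compounds at 15 concentrations. Incubate 16 hr. Add CellTiter-Fluor at 15 hr, read fluorescence after 1 hr.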

Assay [9] can be described thus: qHTS assay to identify small molecule agonists of the estrogen receptor beta (ER-beta) signaling pathway - cell viability counter screen (AID 1259380). Also: nearly all actives have a fitted effect of over 30% in size. Also: potency is read from the fitted curve at half-maximal effect. Put shortly: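 CellTiter-Glo read, 30 min RT, same wells as bla assay; cells ER-beta-UAS-bla HEK293T; 16 hr compound, 37C; medium 2% charcoal-stripped FBS.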
Assay [10] addresses Estrogen receptor (Homo sapiens) (UniProt P03372). Description: qHTS assay to identify small molecule agonists of the estrogen receptor alpha (ER-alpha) signaling pathway in the presence of an antagonist (AID 1259383; calls by dose curve; also: top concentration of the series differs between compounds; nearly all actives have a fitted effect of over 15% in size). An outline of the steps: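 Stably transfected VM7Luc4E2 reporter cells, kept 5 days in charcoal-stripped serum, received ICI-182,780 at 10.0nM final before compound addition. Following 22hr incubation at 37C and 5% CO2, luciferase signal was read by luminescence.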

Assay [11] can be described thus: qHTS assay to identify small molecule agonists or antagonists of the thyroid stimulating hormone receptor (TSHR) signaling pathway - wild type cell line counter screen (AID 1259384; calls by dose curve). Put shortly:
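Wild-type Hek293 cells, 800/well, 18 h at 37C, then compound with Ro20-1724 for 30 min RT. cAMP by HTRF (cAMP-d2/anti-cAMP cryptate), 1 h RT, fluorescence read. 15 concentrations, triplicates.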

Assay [12] is described as follows: qHTS assay to identify small molecule HDAC inhibitors (AID 1259364).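 Also: wild-type HCT-116 cells with endogenous class I/II HDAC activity; top concentration of the series differs between compounds; nearly all actives have a fitted effect of over 45% in size.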 An outline of the steps:
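Read-out: luminescence of HDAC-Glo I/II reagent, 30 min RT, reflecting class I/II deacetylase activity in whole HCT-116 cells pre-exposed 2 h to DMSO-dissolved compounds.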

Assay [13] in a line: qHTS assay to identify small molecule antagonists of the sonic hedgehog signaling (Shh) pathway - cell viability counter screen (AID 1259367). Also: nearly all actives have a fitted effect of over 55% in size. Also: potency is read from the fitted curve at half-maximal effect. Put shortly:
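Seed 3T3 Gli1-Luc cells at 2,000 per well; incubate 4 hr; add compound in DMSO, then conditioned medium; incubate at 37C with 5% CO2; add CellTiter-Fluor after 23 hr; read fluorescence 1 hr later.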

A short description of assay [14]: qHTS assay to identify small molecule antagonists of the estrogen receptor beta (ER-beta) signaling pathway - cell viability counter screen (AID 1259382). Also: nearly all actives have a fitted effect of over 55% in size. Also: potency is read from the fitted curve at half-maximal effect. Put shortly: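 In this multiplexed counter screen, cells were seeded at 2,000 per well in medium with 2% charcoal-stripped FBS and incubated 6 hr before compound and 1nM final E2 were added. Sixteen hours later, ATP-based luminescence reported viability.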

Assay [15] is described as follows: qHTS assay to identify small molecule antagonists of the androgen receptor (AR) signaling pathway using the MDA cell line in the presence of 0.5 nM R1881 - cell viability counter screen (AID 1259242). Also: nearly all actives have a fitted effect of over 45% in size. Also: potency is read from the fitted curve at half-maximal effect. Put shortly: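 Viability of MDA-kb2 cells was multiplexed with the luciferase AR readout; after 16 hr with compounds and R1881 at 0.5 nM final, CellTiter-Fluor fluorescence was recorded.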

Assay [16] concerns the target Androgen receptor (Homo sapiens) (UniProt P10275). Description: qHTS assay to identify small molecule antagonists of the androgen receptor (AR) signaling pathway using the MDA cell line in the presence of 0.5 nM R1881 (AID 1259243). Also: potency is read from the fitted curve at half-maximal effect; nearly all actives have a fitted effect of over 50% in size. An outline of the steps: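 Reporter cells cultured without CO2 receive test chemicals, then 0.5 nM R1881 final; after 16 hr at 37C, ONE-Glo is added and light output recorded.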

Assay [17] addresses Estrogen receptor (Homo sapiens) (UniProt P03372). Nature of the assay: qHTS assay to identify small molecule antagonists of the estrogen receptor alpha (ER-alpha) signaling pathway using the BG1 cell line in the presence of 0.1 nM 17-beta-estradiol (AID 1259244). Also: potency is read from the fitted curve at half-maximal effect; nearly all actives have a fitted effect of over 50% in size. Put shortly:
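Estradiol at 0.1 nM (final) stimulates the endogenous ER-alpha of VM7Luc4E2 cells carrying an ERE-driven luciferase; compounds are co-incubated 22 h at 37C and luciferase output quantified by luminescence.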

Assay [18] deals with Androgen receptor (Homo sapiens) (UniProt P10275). Nature of the assay: qHTS assay to identify small molecule agonists of the androgen receptor (AR) signaling pathway in the presence of an antagonist (AID 1259381; calls by dose curve; also: nearly all actives have a fitted effect of over 15% in size). Put shortly: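 Test compounds at 15 concentrations were incubated for 16hr with MDA-kb2 reporter cells in presence of 3.0uM nilutamide (final). Signal: ONE-Glo luciferase luminescence.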

Assay [19] addresses Thyrotropin receptor (Homo sapiens) (UniProt P16473). Nature of the assay: qHTS assay to identify small molecule antagonists of the thyroid stimulating hormone receptor (TSHR) signaling pathway (AID 1259385; calls by dose curve; also: nearly all actives have a fitted effect of over 20% in size). Put shortly:
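TSHR-HEK293 cells (800/well) plated 18 h, then compounds with Ro20-1724 and TSH at 1.5 ng/mL final, 30 min at room temperature. cAMP quantified by HTRF (cAMP-d2/anti-cAMP-cryptate, 1 h); 15 concentrations in triplicate.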

For assay [20], the target named is Estrogen receptor beta (Homo sapiens) (UniProt Q92731). Nature of the assay: qHTS assay to identify small molecule antagonists of the estrogen receptor beta (ER-beta) signaling pathway (AID 1259378; active = well fitted inhibition curve with a large enough effect in the signal ratio in the repeat runs, not every such curve was filed as active; the % refers to the signal ratio; also: potency is read from the fitted curve at half-maximal effect). Put shortly: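 ER-beta-UAS-bla HEK293T cells in 2% charcoal-stripped FBS medium treated with compound plus 1nM final 17-beta-estradiol for 16 hr at 37C. Beta-lactamase reporter read by FRET substrate fluorescence after 2 hours at room temperature.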

Chain of Estrogen receptor (Homo sapiens) (P03372 whole entry, looked up): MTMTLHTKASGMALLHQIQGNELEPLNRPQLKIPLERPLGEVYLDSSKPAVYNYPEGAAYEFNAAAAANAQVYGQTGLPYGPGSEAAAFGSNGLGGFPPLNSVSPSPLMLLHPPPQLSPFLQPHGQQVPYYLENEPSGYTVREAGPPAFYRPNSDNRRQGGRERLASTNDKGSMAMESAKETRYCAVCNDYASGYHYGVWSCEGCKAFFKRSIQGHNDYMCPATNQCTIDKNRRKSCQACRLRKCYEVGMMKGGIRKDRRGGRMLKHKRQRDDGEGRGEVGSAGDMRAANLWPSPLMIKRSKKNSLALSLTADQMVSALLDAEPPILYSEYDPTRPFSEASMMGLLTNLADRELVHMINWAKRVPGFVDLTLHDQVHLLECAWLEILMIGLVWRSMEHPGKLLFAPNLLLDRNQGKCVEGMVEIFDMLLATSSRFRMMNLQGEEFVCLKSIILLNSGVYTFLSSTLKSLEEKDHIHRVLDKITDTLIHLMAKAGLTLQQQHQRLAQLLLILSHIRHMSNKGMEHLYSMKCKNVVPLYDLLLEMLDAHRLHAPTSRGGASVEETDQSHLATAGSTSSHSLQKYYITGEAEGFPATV
Chain of Estrogen receptor beta (Homo sapiens) (Q92731 whole entry, looked up): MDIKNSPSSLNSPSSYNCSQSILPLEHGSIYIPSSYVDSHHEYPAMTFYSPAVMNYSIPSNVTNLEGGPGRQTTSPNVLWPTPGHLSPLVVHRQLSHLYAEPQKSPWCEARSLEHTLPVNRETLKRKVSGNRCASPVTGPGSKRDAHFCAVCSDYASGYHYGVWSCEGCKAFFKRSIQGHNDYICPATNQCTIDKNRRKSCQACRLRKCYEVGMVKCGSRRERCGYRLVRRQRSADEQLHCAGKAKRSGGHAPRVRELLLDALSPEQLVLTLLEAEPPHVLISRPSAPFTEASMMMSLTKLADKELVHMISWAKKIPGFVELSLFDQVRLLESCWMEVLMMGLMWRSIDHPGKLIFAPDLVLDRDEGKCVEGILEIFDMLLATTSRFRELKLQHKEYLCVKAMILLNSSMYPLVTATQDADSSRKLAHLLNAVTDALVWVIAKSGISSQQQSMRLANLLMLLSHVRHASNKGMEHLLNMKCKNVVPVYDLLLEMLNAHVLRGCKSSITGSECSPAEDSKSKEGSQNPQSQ
Chain of Androgen receptor (Homo sapiens) (P10275 whole entry, looked up): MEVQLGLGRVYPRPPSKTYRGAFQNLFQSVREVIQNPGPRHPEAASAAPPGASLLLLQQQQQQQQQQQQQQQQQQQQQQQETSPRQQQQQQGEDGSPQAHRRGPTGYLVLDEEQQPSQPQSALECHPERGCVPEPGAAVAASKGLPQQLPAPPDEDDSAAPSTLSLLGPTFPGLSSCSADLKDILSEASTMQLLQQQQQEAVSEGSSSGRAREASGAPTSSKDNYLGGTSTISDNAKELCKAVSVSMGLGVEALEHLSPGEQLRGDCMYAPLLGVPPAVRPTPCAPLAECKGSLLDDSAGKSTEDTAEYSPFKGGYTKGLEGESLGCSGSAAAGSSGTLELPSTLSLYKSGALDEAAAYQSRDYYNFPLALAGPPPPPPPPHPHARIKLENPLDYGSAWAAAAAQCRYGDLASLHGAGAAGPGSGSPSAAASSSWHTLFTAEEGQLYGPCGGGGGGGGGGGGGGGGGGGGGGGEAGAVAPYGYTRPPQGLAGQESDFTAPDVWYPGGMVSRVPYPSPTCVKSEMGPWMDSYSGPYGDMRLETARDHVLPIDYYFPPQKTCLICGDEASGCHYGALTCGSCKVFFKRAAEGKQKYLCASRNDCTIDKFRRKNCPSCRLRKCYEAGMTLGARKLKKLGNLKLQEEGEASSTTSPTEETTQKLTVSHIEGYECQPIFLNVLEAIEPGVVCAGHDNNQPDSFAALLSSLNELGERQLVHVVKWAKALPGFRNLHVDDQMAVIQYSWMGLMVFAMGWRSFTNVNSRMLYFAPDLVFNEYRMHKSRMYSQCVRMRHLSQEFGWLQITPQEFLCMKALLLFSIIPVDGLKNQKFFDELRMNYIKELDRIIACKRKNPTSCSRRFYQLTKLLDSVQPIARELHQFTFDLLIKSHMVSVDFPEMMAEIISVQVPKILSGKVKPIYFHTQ
Chain of Thyrotropin receptor (Homo sapiens) (P16473 whole entry, looked up): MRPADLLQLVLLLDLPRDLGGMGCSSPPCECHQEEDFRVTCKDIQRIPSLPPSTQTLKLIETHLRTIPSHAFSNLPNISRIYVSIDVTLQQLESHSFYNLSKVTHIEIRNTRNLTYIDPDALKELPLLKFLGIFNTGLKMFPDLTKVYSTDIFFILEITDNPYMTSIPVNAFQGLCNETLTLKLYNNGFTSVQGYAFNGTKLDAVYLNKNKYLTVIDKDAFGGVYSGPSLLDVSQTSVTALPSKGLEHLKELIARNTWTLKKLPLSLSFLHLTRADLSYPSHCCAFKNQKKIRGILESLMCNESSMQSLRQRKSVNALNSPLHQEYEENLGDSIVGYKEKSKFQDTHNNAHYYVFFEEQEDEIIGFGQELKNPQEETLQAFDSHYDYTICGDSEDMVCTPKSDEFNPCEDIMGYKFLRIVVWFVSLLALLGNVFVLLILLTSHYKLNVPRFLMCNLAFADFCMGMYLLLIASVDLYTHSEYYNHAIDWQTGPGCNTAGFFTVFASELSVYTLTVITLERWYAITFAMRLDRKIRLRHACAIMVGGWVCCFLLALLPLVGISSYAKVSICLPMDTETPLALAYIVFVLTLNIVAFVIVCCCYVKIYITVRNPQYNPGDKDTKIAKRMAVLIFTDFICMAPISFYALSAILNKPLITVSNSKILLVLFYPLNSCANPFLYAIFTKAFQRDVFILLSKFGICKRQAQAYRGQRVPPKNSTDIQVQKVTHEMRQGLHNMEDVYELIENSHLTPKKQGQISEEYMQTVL

Regarding `O=C(Oc1cccc2cccnc12)c1ccccc1`, the Potency entry in assay [1], in [2], in [3], in assay [5], in [6] and in assay [7] was “inactive” in each case. In addition, the Potency entry in [8] and in assay [10] was “inactive” in each case. For the same compound, the values for the Potency in assay [4] and in [9] were 1.5 µM (active) and 10.6 µM (active), respectively. Further, the outcome in assay [11] was inactive.
Take `COc1cc(/C=C/C(=O)O[C@H]2CC[C@]34C[C@]35CC[C@]3(C)[C@@H]([C@H](C)CCC=C(C)C)CC[C@@]3(C)[C@@H]5CC[C@H]4C2(C)C)ccc1O`: the Potency entry in assay [1], in assay [2], in assay [12], in assay [3], in assay [4] and in [13] was “inactive” each time. Further, the Potency result in assay [5], in [8], in assay [9] and in assay [14] was “inactive” each time.
Regarding `Cc1[nH]nc2c1N=C(c1ccccc1Cl)c1cc([N+](=O)[O-])ccc1N2`, the Potency in assay [1] was 27.3 µM (active); in assay [4] it was 13.7 µM (active); in assay [13], 8.63 µM (active); in [8], 30.6 µM (active); in assay [9] it was 27.3 µM (active); in assay [14], 48.6 µM (active). Also, the Potency entry in assay [12], in assay [3] and in assay [5] was “inactive” throughout. Further, the result in assay [11] was inactive.
As to `CCCC(=O)OC[C@@H](OC(=O)CCC)[C@@H](OC(=O)CCC)[C@H](Cn1c2nc(=O)[nH]c(=O)c-2nc2cc(C)c(C)cc21)OC(=O)CCC`, the Potency entry in assay [15], in assay [2], in assay [12], in assay [3], in assay [5] and in assay [8] was “inactive” in each case. For the same compound, the Potency entry in [18], in assay [14], in [10] and in assay [19] was “inactive” in each case. In addition, the Potency in assay [16] was 16.8 µM (active); in assay [17] it was 26.6 µM (active); in assay [6] it was 2.37 µM (active); in assay [9] it was 16.8 µM (active). Further, in [11], the result was inactive.
Take `CCc1cc(Cc2cc(CC)cc(C(C)(C)C)c2O)c(O)c(C(C)(C)C)c1`: the Potency in assay [16] was 30.6 µM (active); in assay [4] it was 61.1 µM (active); in [13], 61.1 µM (active); in [6], 27.3 µM (active); in assay [8], 54.5 µM (active); in assay [9], 19.3 µM (active). The Potency in [14] is 24.3 µM (active). The Potency result in assay [12], in assay [3], in assay [5], in assay [18] and in assay [19] was “inactive” throughout. For the same compound, the outcome in assay [11] was inactive.
With `CCN(CC)CCCC(C)Nc1c2ccc(Cl)cc2nc2ccc(OC)cc12` (stereo not drawn), the Potency entry in [1], in assay [13] and in [5] was “inactive” throughout. The values for the Potency in assay [6], in assay [8] and in assay [9] were 29.8 µM (active), 11.9 µM (active) and 6.68 µM (active), respectively.
With `Clc1ccccc1C(c1ccccc1)(c1ccccc1)n1ccnc1`, the Potency in assay [15] is 43.3 µM (active) and inactive; in [4] it was 13.7 µM (active); in assay [13] it was 13.7 µM (active); in assay [6], 13.3 µM (active); in assay [20] it was 8.41 µM (active); in [8], 30.6 µM (active) and inactive. Also, the Potency in assay [9] is 17.2 µM (active); in assay [14] it was 15.4 µM (active). The Potency result in [12], in assay [5], in assay [7] and in [10] was “inactive” each time. For the same compound, the call in assay [11] was inactive.
